Screens (PubChem)
Hits are enriched below; roughly 4.7% of the tested compounds scored in any of these assays.
SKKanGAS inh = inhibitors of SKKanGAS S. pyogenes growth in kanamycin (SK-promoter or general growth effect); BacTiter-Glo, 6 h; inhibition, % at 7.5 µM; hit rate 1.3% among 300,000;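 active = mean replicate score, as percent of positive control median, at least 50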;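 also: strain carries kanamycin resistance gene driven by streptokinase promoter and grows in 40 µg/ml kanamycin; loss of luminescence reflects streptokinase promoter inhibition or plain growth inhibition; 0% = median of DMSO wells and 100% = positive control at its reference dose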
PfHsp90 yeast 2 = inhibits growth of yeast expressing Plasmodium falciparum Hsp90 | S. cerevisiae expressing PfHsp90, BacTiter-Glo ATP, 48 h; yeast lacking PDR1 and PDR3 efflux regulators | inhibition, % at 9.4 µM | hit rate 0.32% among 310,000 | AID 504621;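 active = every replicate shows inhibition above about 80%, whatever the replicate mean, limit read from the data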;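 also: 0% = DMSO neutral controls and 100% = 20 µM radicicol positive controls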
tim23-1 inh = tim23-1 yeast growth inhibition | S. cerevisiae tim23-1 growth, BacTiter-Glo luminescence, 24 h | inhibition, % at 20 µM | hit rate 1.3% among 330,000;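 active = growth inhibition of the mutant yeast at or above 50%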;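 also: temperature-sensitive mutant grown at 25 °C; plate controls were DMSO-treated mutant yeast for no effect and medium wells lacking yeast for full effect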
ATG4B inh = blocks human ATG4B protease cleavage of LC3 substrate | hit rate 0.51% among 340,000 | ATG4B cleavage of LC3-PLA2, NBD-HPC fluorescence, 1 h | Q9Y4P1 | AID 504462 | inhibition, % at 8.33 µM; in the data active = inhibition above about 40%
Target sequence (Q9Y4P1 whole entry, looked up): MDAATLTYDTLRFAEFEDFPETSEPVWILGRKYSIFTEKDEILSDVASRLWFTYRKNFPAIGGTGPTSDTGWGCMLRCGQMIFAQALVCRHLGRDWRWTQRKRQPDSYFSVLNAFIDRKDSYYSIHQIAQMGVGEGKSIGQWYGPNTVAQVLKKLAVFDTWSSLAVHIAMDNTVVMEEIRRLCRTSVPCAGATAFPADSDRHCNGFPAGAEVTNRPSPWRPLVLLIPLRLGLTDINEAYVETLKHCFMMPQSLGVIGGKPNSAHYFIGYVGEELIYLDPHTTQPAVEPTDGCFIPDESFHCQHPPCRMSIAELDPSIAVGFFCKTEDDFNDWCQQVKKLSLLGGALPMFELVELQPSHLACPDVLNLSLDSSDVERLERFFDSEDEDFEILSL
TIM10 inh = growth inhibitors of TIM10 yeast strain. S. cerevisiae TIM10 strain growth, BacTiter-Glo luminescence, 24 h. inhibition, % at 10 µM. hit rate 1.4% among 330,000. AID 463195;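 active = inhibition of 40% or more at the single tested concentration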;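 also: wild-type TIM10 isogenic control strain grown at permissive 25 °C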
tim10-1 inh = inhibits growth of tim10-1 mutant yeast. hit rate 2.2% among 330,000. S. cerevisiae tim10-1 ts strain growth, BacTiter-Glo, 24 h. AID 463190. inhibition, % at 20 µM;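 active = inhibition of at least 40%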;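 also: mutant grown at 25 °C; 0% = DMSO wells with yeast and 100% = wells holding no yeast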
* marks the source's active call; other numbers are inactive results.

How did CCCCNC(=S)N(C)/N=C/c1c(F)c(F)c(F)c(F)c1F do in these assays?
SKKanGAS inh: -0.5; PfHsp90 yeast 2: -1.8; tim23-1 inh: 12.8; ATG4B inh: -4.7; TIM10 inh: -3.9; tim10-1 inh: 18.7

How did CN(Cc1ccc(N(C)C)cc1)C(=O)c1cc2ccccc2o1 do in these assays?
SKKanGAS inh: 59.5*; PfHsp90 yeast 2: -0.2; tim23-1 inh: 18.9; ATG4B inh: 1.4; TIM10 inh: 7.4; tim10-1 inh: -3.7

Results for COC(=O)c1ccccc1NC(=O)NCCc1ccccc1OC ?
SKKanGAS inh: -12.4; PfHsp90 yeast 2: -13.9; tim23-1 inh: 30.6; ATG4B inh: 4.8; TIM10 inh: 23.7; tim10-1 inh: -12.3

Results for Cc1ccc(C)c(OC(=O)c2cccnc2Cl)c1C ?
SKKanGAS inh: 23.0; PfHsp90 yeast 2: -11.9; tim23-1 inh: 11.8; ATG4B inh: -10.7; TIM10 inh: 10.9; tim10-1 inh: -0.8

How did Cc1cccc(C)c1Nc1c(-c2ccccn2)nc2ccccn12 do in these assays?
SKKanGAS inh: 96.6*; PfHsp90 yeast 2: -0.1; tim23-1 inh: 22.4; ATG4B inh: 10.5; TIM10 inh: 16.7; tim10-1 inh: 22.8

How did CCC(=O)c1c[nH]c(C(=O)NCc2cccc(C(F)(F)F)c2)c1 do in these assays?
SKKanGAS inh: -1.6; PfHsp90 yeast 2: -0.8; tim23-1 inh: 13.8; ATG4B inh: 8.7; TIM10 inh: 0.5; tim10-1 inh: 16.1

Results for Cc1ccc(-n2c(N)c(-c3nc4ccccc4n3C)sc2=S)cc1 ?
SKKanGAS inh: 50.3*; tim23-1 inh: -2.7; ATG4B inh: 5.2; TIM10 inh: 3.5; tim10-1 inh: 16.7

What do the screens show for `CC(C(=O)NC1C(=O)N2C(C(=O)O)=C(CSc3nnnn3C)CSC12)n1cc(Br)cn1` (stereo not given)?
SKKanGAS inh: 97.4*; PfHsp90 yeast 2: 0.8; tim23-1 inh: 11.9; ATG4B inh: -8.5; TIM10 inh: 8.0; tim10-1 inh: -11.5

What do the screens show for `CCOC(=O)c1c(NC(=O)CSc2nnc(-c3cccnc3)n2Cc2ccco2)sc(C)c1C`?
SKKanGAS inh: 18.4; PfHsp90 yeast 2: -4.8; tim23-1 inh: -5.8; ATG4B inh: 4.2; TIM10 inh: 33.3; tim10-1 inh: 20.1

Results for CSc1ccc(S(=O)(=O)NCCOc2ccccc2C)cc1 ?
SKKanGAS inh: -9.9; PfHsp90 yeast 2: -13.7; tim23-1 inh: 38.4; ATG4B inh: 24.3; TIM10 inh: 30.1; tim10-1 inh: 25.7

Results for CCCCNC(=O)c1ccc(/C=C2\Oc3ccccc3N(C)C2=O)cc1 ?
SKKanGAS inh: -2.3; PfHsp90 yeast 2: 8.0; tim23-1 inh: -5.6; ATG4B inh: -3.5; TIM10 inh: 5.1; tim10-1 inh: 19.7

How did CCn1c(SCC(=O)N2CCN(S(=O)(=O)c3ccccc3)CC2)nnc1-c1cccs1 do in these assays?
SKKanGAS inh: -0.7; tim23-1 inh: 10.9; ATG4B inh: -8.5; TIM10 inh: -9.2; tim10-1 inh: 15.3

Results for C(=N\Nc1nc(-c2cccnc2)nc2ccccc12)/c1ccccc1 ?
SKKanGAS inh: 9.8; tim23-1 inh: 26.9; ATG4B inh: 3.7; TIM10 inh: 9.7; tim10-1 inh: 17.4

Results for Cn1nnnc1SCC1=C(C(=O)O)N2C(=O)C(NC(=O)C3CC3c3ccccc3)C2SC1 (stereo not given) ?
SKKanGAS inh: 100.8*; PfHsp90 yeast 2: 6.2; tim23-1 inh: -5.4; ATG4B inh: -9.6; TIM10 inh: -3.0; tim10-1 inh: -3.8

Results for Nc1c(S(=O)(=O)c2ccccc2)c2nc3ccccc3nc2n1/N=C/c1cccc(O)c1 ?
SKKanGAS inh: 56.4*; PfHsp90 yeast 2: -53.7; tim23-1 inh: 29.5; ATG4B inh: -1.2; TIM10 inh: 11.2; tim10-1 inh: 26.9

What do the screens show for `CN(C)c1ccnc(C(=O)O)c1`?
SKKanGAS inh: 3.6; PfHsp90 yeast 2: -2.9; tim23-1 inh: 24.5; ATG4B inh: -1.6; TIM10 inh: 0.7; tim10-1 inh: -4.7

What do the screens show for `O=C1C(=O)N(CCS(=O)(=O)c2ccccc2)c2ccc(Cl)cc21`?
SKKanGAS inh: 2.5; PfHsp90 yeast 2: 8.4; tim23-1 inh: 21.5; ATG4B inh: -1.2; TIM10 inh: 15.1; tim10-1 inh: 22.5

What do the screens show for `COc1ccc(N2CCN(CCNC(=O)Nc3cc(Cl)ccc3OC)CC2)cc1`?
SKKanGAS inh: -4.3; PfHsp90 yeast 2: -3.5; tim23-1 inh: 7.4; ATG4B inh: -4.9; TIM10 inh: 17.5; tim10-1 inh: 26.3

How did CSc1ccccc1-c1n[nH]c(=S)o1 do in these assays?
SKKanGAS inh: 56.2*; PfHsp90 yeast 2: 3.3; tim23-1 inh: 20.1; ATG4B inh: 1.1; TIM10 inh: 2.9; tim10-1 inh: 23.9

What do the screens show for `CCn1ccnc1CN1CCc2c([nH]c3ccccc23)C1C1CCCCC1` (stereo not given)?
SKKanGAS inh: 78.5*; PfHsp90 yeast 2: -9.4; tim23-1 inh: 4.5; ATG4B inh: 7.4; TIM10 inh: 13.1; tim10-1 inh: 19.3

What do the screens show for `COc1ccc(C(=O)c2ccc(OC)c(OC)c2)cc1OC`?
SKKanGAS inh: 4.7; PfHsp90 yeast 2: -2.2; tim23-1 inh: 18.3; ATG4B inh: -15.9; TIM10 inh: 5.4; tim10-1 inh: 18.9

Results for c1ccc(N2N=C(c3cccs3)CC2c2ccco2)cc1 (stereo not given) ?
SKKanGAS inh: 64.7*; PfHsp90 yeast 2: 1.5; tim23-1 inh: 8.3; ATG4B inh: 5.3; TIM10 inh: 4.2; tim10-1 inh: 19.2

How did O=C(c1ccc2c(c1)OCO2)N(c1ccc(Cl)cc1)C1C=CS(=O)(=O)C1 (stereo not given) do in these assays?
SKKanGAS inh: -2.6; PfHsp90 yeast 2: 31.4; tim23-1 inh: 11.0; ATG4B inh: 2.5; TIM10 inh: 15.5; tim10-1 inh: 20.8

Results for Cc1cc(NCc2ccccn2)n2ncc(-c3ccc(Cl)cc3)c2n1 ?
SKKanGAS inh: 82.2*; PfHsp90 yeast 2: -6.2; tim23-1 inh: 45.5; ATG4B inh: -6.3; TIM10 inh: 29.4; tim10-1 inh: 35.7

What do the screens show for `COc1ccc(-c2sc3ccccc3c2C#CC2(O)CCCCC2)cc1`?
SKKanGAS inh: 101.0*; PfHsp90 yeast 2: 13.2; ATG4B inh: 19.7

What do the screens show for `Cc1cc(Cl)ccc1C(=O)C1CCCN(C(=O)c2cncs2)C1` (stereo not given)?
SKKanGAS inh: -0.5; PfHsp90 yeast 2: 96.2*; tim23-1 inh: -168.6; ATG4B inh: -4.9; TIM10 inh: -65.9; tim10-1 inh: 37.2
